From PubChem BioAssay AID1159580 (chemical genetic matrix, 2015)
Where “and” joins values, the source holds several entries; their conditions need not be identical. Equal values may be shown once. Screen size: about 5,500 compounds; about 2,000 (36%) were called active. About 18% were inconclusive and are not listed. No stated cut-off is given here; in the data, active means normalized growth mostly below about 0.91 (no sharp cut-off); inconclusive means no clear call, values can overlap the other calls; inactive means mostly above about 0.92. The list shows a part of the results.

Experiment: chemical genetic growth profiling, strain panel (AID 1159580);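 further: tested at 20 µM; growth read once vehicle control cultures reached saturation at 30 °C; 1 = growth at the plate median or of vehicle wells; lower values mean less growth of the strain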
Conditions: S. cerevisiae deletion strains, growth OD

Measured: normalized growth

Cc1ccc(S(=O)(=O)NC(=O)NN2CC3CCCC3C2)cc1 (configuration not stated)
inactive: locus YAL013W, strain DEP1, active compounds read low 1.01 | locus YAL021C, strain ccr4, active compounds read low 0.996 | locus YAL026C, strain drs2, active compounds read low 0.979 | locus YAL030W, strain snc1, active compounds read low 0.982 | locus YBL061C, strain skt5, active compounds read low 0.981 | locus YBR009C, strain hhf1, active compounds read low 0.976 | locus YBR021W, strain FUR4, active compounds read low 1.01 | locus YBR023C, strain chs3, active compounds read low 0.973 | locus YBR171W, strain sec66, active compounds read low 0.995 | locus YBR229C, strain ROT2, active compounds read low 1.01 | locus YBR231C, strain swc5, active compounds read low 0.984 | locus YBR279W, strain paf1, active compounds read low 0.987 | locus YCL011C, strain gbp2, active compounds read low 0.961 | locus YCL016C, strain dcc1, active compounds read low 0.98 | locus YCL029C, strain bik1, active compounds read low 1.01 | locus YCL069W, strain vba3, active compounds read low 0.993 | locus YCR088W, strain abp1, active compounds read low 0.972 | locus YDL005C, strain med2, active compounds read low 0.98 | locus YDL035C, strain GPR1, active compounds read low 0.946 | locus YDL040C, strain nat1, active compounds read low 0.984 | locus YDL074C, strain BRE1, active compounds read low 1.01 | locus YDL101C, strain DUN1, active compounds read low 1.02 | locus YDL134C, strain PPH21, active compounds read low 0.962 | locus YDL185W, strain tfp1, active compounds read low 1.02 | locus YDL192W, strain arf1, active compounds read low 1.01 | locus YDR001C, strain nth1, active compounds read low 0.968 | locus YDR069C, strain doa4, active compounds read low 0.99 | locus YDR101C, strain arx1, active compounds read low 1 | locus YDR137W, strain rgp1, active compounds read low 0.89 | locus YDR159W, strain sac3, active compounds read low 0.991 | locus YDR162C, strain NBP2, active compounds read low 0.994 | locus YDR195W, strain ref2 0.975 | locus YDR297W, strain sur2, active compounds read low 0.975 | locus YDR318W, strain mcm21, active compounds read low 1.01 | locus YDR334W, strain swr1, active compounds read low 0.959 | locus YDR335W, strain msn5, active compounds read low 0.979 | locus YDR388W, active compounds read low 1.01 | locus YDR392W, strain spt3, active compounds read low 0.974 | locus YDR502C, strain sam2, active compounds read low 0.997 | locus YEL003W, strain gim4, active compounds read low 0.968 | locus YEL037C, strain rad23, active compounds read low 0.986 | locus YEL061C, strain CIN8 (second series), active compounds read low 0.955 | locus YEL061C, strain CIN8, active compounds read low 1 | locus YER015W, strain faa2, active compounds read low 0.975 | locus YER016W, strain bim1, active compounds read low 0.995 | locus YER110C, active compounds read low 1.02 | locus YER111C, strain swi4, active compounds read low 0.972 | locus YER155C, strain BEM2 (second series), active compounds read low 0.977 | locus YER155C, strain BEM2, active compounds read low 1 | locus YER167W, strain BCK2, active compounds read low 1 | locus YFR010W, strain ubp6, active compounds read low 0.986 | locus YGL078C, strain dbp3, active compounds read low 1.01 | locus YGL086W, strain mad1, active compounds read low 0.984 | locus YGL167C, strain pmr1, active compounds read low 0.982 | locus YGL173C, strain kem1, active compounds read low 1 | locus YGL227W, strain vid30, active compounds read low 0.969 | locus YGL240W, strain doc1, active compounds read low 0.969 | locus YGL248W, strain PDE1, active compounds read low 0.995 | locus YGL253W, strain hxk2, active compounds read low 0.987 | locus YGR135W, strain pre9, active compounds read low 1.03 | locus YGR229C, strain SMI1, active compounds read low 1.01 | locus YGR252W, strain gcn5, active compounds read low 1.05 | locus YHR013C, strain ard1, active compounds read low 0.967 | locus YHR027C, strain rpn1, active compounds read low 0.983 | locus YHR030C, strain SLT2, active compounds read low 1 and 0.961 | locus YHR079C, strain IRE1 (second series), active compounds read low 1.01 | locus YHR079C, strain IRE1, active compounds read low 0.966 | locus YHR094C, strain hxt1, active compounds read low 1.01 | locus YHR129C, strain ARP1, active compounds read low 0.992 | locus YHR142W, strain chs7, active compounds read low 0.98 | locus YHR200W, strain rpn10, active compounds read low 1.01 | locus YIL066C, strain RNR3, active compounds read low 1 | locus YIL073C, strain SPO22, active compounds read low 1.05 | locus YIL125W, strain kgd1, active compounds read low 1.01 | locus YIR030C, strain dcg1, active compounds read low 1.03 | locus YJL092W, strain hpr5, active compounds read low 0.954 | locus YJL095W, strain BCK1 (second series), active compounds read low 0.973 | locus YJL095W, strain BCK1, active compounds read low 1.02 and 0.973 | locus YJL115W, strain asf1, active compounds read low 0.945 | locus YJL129C, strain trk1, active compounds read low 0.954 | locus YJL134W, strain LCB3, active compounds read low 1 | locus YJL154C, strain vps35, active compounds read low 0.97 | locus YJL164C, strain tpk1, active compounds read low 0.97 | locus YJL166W, strain qcr8, active compounds read low 0.981 | locus YJL168C, strain set2, active compounds read low 1.01 | locus YJL187C, strain SWE1 (second series), active compounds read low 1 | locus YJL187C, strain SWE1, active compounds read low 0.989
